DT40 TDP1 CPT: DT40-hTDP1 cell growth loss with CPT. hit rate 12% among 420,000. chicken DT40 Tdp1-/-;hTDP1 cells + 20 nM CPT, ATP luminescence, 48 h. Potency, µM (series often up to 46.2 µM), for inactives: at the top dose activity change, negative = growth inhibition, actives largely listed as inhibitors; further: nearly all actives have a fitted effect of over 55% in size
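Chicken DT40 Tdp1-/- cells stably complemented with human TDP1 were seeded at 400 cells/well in medium containing 20 nM camptothecin, exposed to pin-transferred compounds, and grown at 37 °C for at least 48 hr. Viability was read as ATP luminescence.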
TDP1 cell noCPT: qHTS for Inhibitors of human tyrosyl-DNA phosphodiesterase 1 (TDP1): qHTS in cells in absence of CPT; Potency, µM (doses to about 46.2 µM), for the others: top-dose activity change, negative = growth inhibition, usual class: inhibitors; AID 686978, 2013; hit rate 15% among 420,000; DT40 Tdp1-/- hTDP1 cells, no CPT, ATP luminescence, 48 h; further: nearly all actives have a fitted effect of over 55% in size
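Camptothecin absent (DMSO only). Human TDP1-complemented DT40 knockout cells, 400 cells/well, 37 °C for minimum 48 hr; ATP measured via CellTiter-Glo, 30 min dark incubation, luminescence.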
HT1080 IDH1KD tx: HT-1080 IDH1 knockdown cell toxicity (counter line); HT-1080 IDH1 knockdown viability, ATP luminescence, 48 h; Potency, µM (series often up to 46.1 µM), for the others: at the highest dose activity, negative = toxicity, most hits filed as cytotoxic; hit rate 2% among 360,000;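 further: 0% = DMSO wells and -100% = cell-free medium wells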
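After a 2 h attachment period, IDH1KD HT-1080 cells took pin-transferred compound for 48 h at 37 °C; ATP-based luminescence after 10 min room-temperature reagent incubation reported viability.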
KB-3-1 tox: kills parental KB-3-1 adenocarcinoma cells; hit rate 1.4% among 400,000; KB-3-1 viability, CellTiter-Glo ATP luminescence, 72 h; Potency, µM (highest dose often 46.1 µM), hits mostly cytotoxic; further: nearly all actives have a fitted effect of over 60% in size
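Screening of KB-3-1 cells (DMEM, 10% FBS, phenol-red free) ran from lowest to highest compound concentration; after 72 h at 37 °C viability was read luminescently and curves fitted.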
HT1080NT lethal: kills 2HG-producing HT-1080-NT fibrosarcoma cells. hit rate 1.6% among 360,000. HT-1080-NT fibrosarcoma viability, CellTiter-Glo ATP luminescence, 48 h. Potency, µM (series often up to 46.1 µM), without a hit: at the highest dose activity, negative = less viability, most hits filed as cytotoxic;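 further: NT is the 2HG producing partner of a matched IDH1 knockdown line; 0% = DMSO-treated cells and -100% = media-only wells without cells; nearly all actives have a fitted effect of over 55% in size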
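Read-out is CellTiter-Glo luminescence after 10 minutes at room temperature, following 48 hours' compound treatment of HT-1080-NT cells (750 cells/well, RPMI, 5% FBS, 37 degrees C).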
KB-V1 cytotox: KB-V1 MDR subline cytotoxicity | KB-V1 MDR cells viability, CellTiter-Glo, 72 h | Potency, µM (series often up to 46.1 µM), usual class: cytotoxic | hit rate 3.4% among 400,000 | AID 1347076; further: nearly all actives have a fitted effect of over 60% in size
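KB-V1, DMEM (no phenol red) + 10% FBS; cpd pin-transferred, titration series; 72 h, 37 degrees C; CellTiter-Glo, luminescence. Data normalized, curve-fit.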
Numbers without * were called inactive; i = inactive; ? = inconclusive; / = no result given; [ ] = remark or other dose. Rows were chosen to be rich in hits. Some 19% of all compounds tested hit in one or more screens of this group. The call rests on the fitted dose curve; in most records, active means well fitted curve in the direction sought with a large enough effect; inconclusive means small, poorly fitted or top-dose-only effect, or another doubt; inactive means no such curve, though single readings can be large; an effect the other way counts as inactive or inconclusive. Unless noted, on the % scale 0 is the no-effect control and ±100 the full control effect; potency means the concentration at half of the fitted maximal effect.

SMILES	DT40 TDP1 CPT	TDP1 cell noCPT	HT1080 IDH1KD tx	KB-3-1 tox	HT1080NT lethal	KB-V1 cytotox
C[C@H](CO)N1C[C@H](C)[C@@H](CN(C)S(=O)(=O)c2cn(C)cn2)OCc2cn(nn2)CCCC1=O	-6%	-15%	0%	i	7%	?
COC(=O)CCS(=O)(=O)c1nc(-c2ccccc2)cc(C(F)(F)F)n1	3.3µM*	2.3µM*	3.5µM*	i	7.1µM*	?
COc1ccc(OC)c(-c2nnc3n(CCc4ccccc4)c(=O)c4ccccc4n23)c1	8.2µM*	16µM*	/	i	/	i
CS(=O)(=O)Nc1cccc(-c2ccc3nncn3c2)c1	6%	-6%	10%	i	?	i
COc1ccc(Cc2noc(CN(C)Cc3ccc(-n4cccn4)cc3)n2)cc1OC	?	21µM*	-3%	?	-22%	?
O=C(NCCc1csc2nc(-c3ccc(F)cc3)nn12)c1cccc(C(F)(F)F)c1	?	?	/	i	/	i
CC(=O)c1ccc(C(=O)N2CCCC(CO)(Cc3ccccc3C)C2)s1 (configuration not stated)	?	-24%	4%	i	3%	?
CCOC(=O)c1[nH]c2c(c1C)C(=O)CC(c1ccco1)C2 (configuration not stated)	0.58µM*	0.041µM*	0.92µM*	i	1µM*	i
COc1ncnc2c1ncn2CCCNCc1ccc2c(c1)OCO2	-14%	-1%	-3%	i	0%	i
CCNC(=S)Nc1cc(OC)c(NC(=O)c2ccco2)cc1OC	1%	-16%	19%	i	14%	?
Cc1cc(F)ccc1NC(=O)C1CCCN(S(=O)(=O)c2ccc3c(c2)CCCC(=O)N3)C1 (configuration not stated)	/	/	/	i	/	i
NC(N)=N/N=C/c1cccc(Cl)c1Cl	?	?	21µM*	?	23µM*	?
CC(O)c1cccc(NC(=O)CC(c2ccccc2)c2ccccc2)c1 (configuration not stated)	9.2µM*	9.2µM*	3%	i	3%	i
COc1ccccc1/C=C1\SC(=S)N(CCC(=O)NCCCN2CCOCC2)C1=O	-4%	?	-9%	i	0%	i
COc1ccccc1CNC(=O)CSc1ccc(-c2sc(-c3ccccc3)nc2C)nn1	?	18µM*	/	i	/	i
CCCCCCCCCc1conc1C(=O)/C=C/c1oc2c(c1C)CCC(C)C2 (configuration not stated)	21µM*	15µM*	?	i	?	i
CCOc1ccc(OCC(=O)N2CCOCC2)cc1	2%	3%	21%	i	18%	i
COc1cc2c(NC3CCN(C)CC3)nc(N3CCCN(C)CC3)nc2cc1O	13%	-20%	10%	/	-2%	/
O=C(Nc1nc2ccccc2[nH]1)c1ccc(Cl)c(S(=O)(=O)N2CCCC2)c1	18µM*	16µM*	-26%	?	-19%	15µM*
Cc1ccc(OCc2cc(C(=O)NC3CCCCC3)no2)cn1	13µM*	8.2µM*	15µM*	?	?	?
CC(O)CCC(=O)NCCNC(=O)CCC(C)O (configuration not stated)	26µM*	?	11%	i	6%	i
COc1ccc(Cl)cc1NC(=O)CN(C)C(=O)c1cc(C)oc1C	3%	15%	4%	i	2%	i
CC(=O)N1CCc2c(sc3c2c(=O)n(Cc2ccccc2)c(=O)n3CC(=O)Nc2ccc(C)c(F)c2)C1	?	?	/	i	/	i
CCCNc1nc(Nc2ccc([N+](=O)[O-])cc2)nc(N2CCOCC2)n1	13µM*	14µM*	/	i	/	i
CCCCC/C=C\C\C=C/C=C/C=C/[C@@H](SC[C@H](N)C(=O)NCC(=O)O)[C@@H](O)CCCC(=O)O	-4%[0.628 µM]	2%[0.628 µM]	/	/	/	/
SMILES	DT40 TDP1 CPT	TDP1 cell noCPT	HT1080 IDH1KD tx	KB-3-1 tox	HT1080NT lethal	KB-V1 cytotox
CCN(C(=O)c1c(C)oc2ncnc(N3CCCCC3)c12)c1cc(C)ccc1C	?	18µM*	/	i	/	i
CCc1c(C)[nH]n(-c2nc(-c3ccccc3)cs2)c1=O	-7%	-26%	0%	i	9%	?
COc1ccccc1CNC(=O)c1cc(S(=O)(=O)N2CCN(c3ccccc3)CC2)ccc1Cl	?	?	-12%	i	-13%	4.6µM*
COc1cccc(N2C(=O)CC(Sc3nc(C)cc(C)n3)C2=O)c1 (configuration not stated)	1%	6%	?	i	1%	i
CC(c1ccccc1)N1C(=O)/C(=C/c2ccncc2)SC1=S (configuration not stated)	?	23µM*	?	?	?	?
Cn1c(=O)c(Cc2ccccc2)c(O)c2ccccc21	?	-15%	-13%	i	0%[9.24 µM]	i
COc1ccc(N2CCN(CCCNC(=O)c3ccc(CS(=O)(=O)c4ccc(OC)cc4)o3)CC2)cc1	?	?	-1%	i	0%	i
c1ccc(OCCN2C3=NCCN3c3ccccc32)cc1	-27%	?	-12%	i	-11%	i
Cn1c(SCC2CCCO2)nnc1C1CCN(Cc2ccco2)CC1 (configuration not stated)	16%	-5%	/	/	/	/
COc1ccc(CNc2oc(-c3ccc(COc4ccccc4C)o3)nc2C#N)cc1	?	?	/	?	/	i
Cc1nc(N2CCN(S(=O)(=O)c3ccccc3)CC2)c2cc(-c3ccccc3)sc2n1	15µM*	?	16%	i	12%	i
COc1ccccc1-n1cnnc1SCC(=O)Nc1cc(C(C)(C)C)nn1-c1ccccc1	10µM*	13µM*	-1%	i	18%	i
CN(C)S(=O)(=O)Nc1cccc(NC(=O)CC23CC4CC(CC(C4)C2)C3)c1	-26%	-24%	-27%	i	-23%	i
CCCCOc1ccc(CNC(=O)C2COc3ccc(OC)cc3C2)cc1 (configuration not stated)	6%	?	/	i	/	i
CCOc1ccc(C2C(C(=O)Nc3ccc(C)cc3C)=C(C)Nc3c(C(=O)Nc4ccc(C)cc4)cnn32)cc1OC (configuration not stated)	-13%	-6%	/	/	/	/
O=C(NNc1ccc(F)cc1F)C1CCC1	-5%	-19%	4.6µM*	i	?	i
